From ChEMBL document CHEMBL1157539, “Thousands of chemical starting points for antimalarial lead identification” (Nature, 2010)

Tests used:
Type in all cases: functional
Plasmodium falciparum [1] = assay: GSK_TCMDC: Inhibition of Plasmodium falciparum 3D7 in whole red blood cells, using parasite LDH activity as an index of growth. Test compounds present at 2uM
Plasmodium falciparum [2] = assay: GSK_TCMDC: Inhibition of Plasmodium falciparum Dd2 in whole red blood cells, using parasite LDH activity as an index of growth. Test compounds present at 2uM
HepG2 = assay: GSK_TCMDC: Percent inhibition of human HepG2 cell line. Test compounds present at 10uM.

Row | SMILES | Inhibition (Plasmodium falciparum [1]) [%] | Inhibition (Plasmodium falciparum [2]) [%] | Inhibition (HepG2) [%]
1 | O=C1c2ccccc2C(=O)N1CCOc1c(Br)cc(Br)cc1CNCCCNc1cc(=O)c2ccccc2[nH]1 | 92 | 12 | 10
2 | Cc1nnsc1C(=O)Nc1ccc(-c2cccc(-c3nc4cc(C(F)(F)F)ccc4[nH]3)c2)cc1 | 97 | 36 | 69
3 | Cc1cc(N[C@@H](CC(C)C)C(=O)NC2CCCC2)nc(NCc2ccccc2C)n1.O=C(O)C(F)(F)F | 98 | 44 | 2
4 | COc1cc(Cn2ccc3c4c(N)nc(N)nc4ccc32)cc(OC)c1OC | 94 | 97 | 66
5 | Br.CC1(C)NC(N)=NC(=N)N1OCCc1cccc2ccccc12 | 95 | 97 | 57
6 | O=C(Nc1ccc(OC2CCN(Cc3ccccc3)C2)c(Cl)c1)c1ccco1.O=C(O)C(F)(F)F (stereo unspecified) | 95 | 94 | 13
7 | CC[C@@H]([C@@H](Cc1cc2ccccc2s1)C(=O)N[C@@H](CCCCNC(=O)OCc1ccccc1)C(=O)Nc1ccccn1)N(O)C=O | 96 | 70 | 36
8 | COc1cccc(NC(=O)Nc2ccc(Nc3nc(C)cc(N4CCCC4)n3)cc2)c1 | 100 | 100 | 28
9 | CN1CCN(c2nc(NCCNc3ccc([N+](=O)[O-])cc3)c3ccccc3n2)CC1 | 90 | 25 | 37
10 | CCCCCCNC(=O)C1Cc2c([nH]c3ccccc23)C2(CCN(CCc3ccccc3)CC2)N1 (stereo unspecified) | 96 | 34 | 41
11 | Cc1nc(-c2nc(N3CCOCC3)ncc2-c2ccsc2)sc1C | 89 | 75 | 5
12 | O=C(Nc1cccc(CN2CCCN(Cc3cccc(O)c3)CC2)c1)c1ccc2ccccc2c1.O=C(O)C(F)(F)F | 97 | 42 | 21
13 | Cl.N#Cc1cccc(/C=C/C(=O)NC2CCC(CCN3CCc4ccc(-c5cnccn5)cc4CC3)CC2)c1 (stereo unspecified) | 93 | 47 | 22
14 | Cc1cccc2nc(-c3ccc(-c4cccc(CNCCCNS(C)(=O)=O)c4)cc3)[nH]c12.O=C(O)C(F)(F)F | 99 | 5 | 5
15 | O=C(Nc1cccc(-c2nc3ccccc3s2)c1)c1ccccc1[N+](=O)[O-] | 85 | 9 | 0
16 | O=C(/C=C/c1ccc(Cl)c(Cl)c1)NCCCN1CCC(c2c[nH]c3ccccc23)CC1 | 90 | 5 | 48
17 | Cc1cc(N[C@@H](CC(C)C)C(=O)Nc2ccccc2)nc(NCCc2ccccc2)n1.O=C(O)C(F)(F)F | 100 | 87 | 0
18 | COc1cc(Nc2ccnc3ccc(C(C)(C)C)cc23)cc(OC)c1OC | 100 | 80 | 12
19 | CCNc1cc(C(=O)N[C@@H](Cc2ccccc2)[C@H](O)CNC(C)(C)Cc2ccccc2)cc(N2CCCC2=O)c1.O=CO | 99 | 78 | 1
20 | CC1(C)Cc2c([nH]c3ccccc23)C(CCCCCCCCC2=NC(C)(C)Cc3c2[nH]c2ccccc32)=N1.Cl | 99 | 88 | 100
21 | Nc1nccc2ccc(-c3ccc(NC(=O)Nc4cc(C(F)(F)F)ccc4F)cc3)cc12.O=C(O)C(F)(F)F | 100 | 100 | 99

Row | SMILES | Inhibition (Plasmodium falciparum [1]) [%] | Inhibition (Plasmodium falciparum [2]) [%] | Inhibition (HepG2) [%]
22 | CCn1c(-c2nonc2N)nc2cnc(Oc3cccc(NC(=O)c4ccc(OCCN5CCCC5)cc4)c3)cc21 | 92 | 1 | 25
23 | Br.CC1(C)NC(N)=NC(=N)N1OCCOc1cccc(C(F)(F)F)c1 | 93 | 97 | 67
24 | C(=N\Nc1nccc2sc(-c3cccnc3)cc12)/c1cccnc1 | 98 | 54 | 5
25 | COc1cccc(CN2CCCC(OC(c3ccccc3)c3ccccc3)C2)c1O.O=C(O)C(F)(F)F (stereo unspecified) | 90 | 73 | 19
26 | Cc1cccc2nc(-c3cccc(-c4cccc(CNCCCN5CCCC5=O)c4)c3)[nH]c12.O=C(O)C(F)(F)F | 100 | 76 | 9
27 | CN1CCN(c2ccnc3ccc(NC(=O)Nc4ccc(-c5ccccc5)cc4)cc23)CC1 | 99 | 41 | 0
28 | O=C(Nc1cccc(-c2cccc(-c3nc4ccccc4[nH]3)c2)c1)c1ccoc1 | 85 | 36 | 19
29 | COc1ccc(-c2cc3ncnc(N4CCN(CCN5CCCC5)CC4)c3s2)cc1 | 98 | 90 | 22
30 | Clc1cc(Nc2ncnc3sc(C#C[C@H]4CCCN4)cc23)ccc1OCc1cccnc1Cl.O=C(O)C(F)(F)F | 100 | 93 | 9
31 | Cl.O=C(/C=C/c1ccc(F)cc1)NC1CCC(CCN2CCc3ccccc3CC2)CC1 (stereo unspecified) | 91 | 36 | 27
32 | NC1CCN(Cc2ccc(-c3cccc(-c4nc5ccccc5[nH]4)c3)cc2)C1.O=C(O)C(F)(F)F (stereo unspecified) | 98 | 0 | 19
33 | CC(C)(C)OC(=O)n1cc(C2CCN(CCCC34CCCc5cccc(c53)NC4=O)CC2)c2ccncc21 (stereo unspecified) | 92 | 0 | 20
34 | CCS(=O)(=O)c1ccc(OC)c(Nc2nccc(-c3c(-c4cccc(NC(=O)c5c(F)cccc5F)c4)nn4ncccc34)n2)c1 | 87 | 88 | 27
35 | Br.Oc1cccc2c1CC(NCc1ccccc1)CC2 (stereo unspecified) | 90 | 24 | 4
36 | O=C1c2cc(I)ccc2SC1c1ccccc1 (stereo unspecified) | 96 | 98 | 0
37 | O=c1[nH]nc(-c2ccc(N3CCCC3)c([N+](=O)[O-])c2)c2ccccc12 | 100 | 39 | 2
38 | Cc1ccc(Cl)c2sc(N3CCN(C(=O)c4ccc([N+](=O)[O-])o4)CC3)nc12 | 97 | 94 | 21
39 | Cc1ccccc1C1CCN(c2ncc(C(=O)NC3CC3)cc2Cl)CC1.O=C(O)C(F)(F)F | 96 | 96 | 22
40 | Cc1ccc2[nH]c(C3CCCNC3)c(-c3ccncc3)c2c1 (stereo unspecified) | 100 | 22 | 10
41 | COc1ccc(CNCCc2cccs2)cc1-c1ccc(S(=O)(=O)NCCN2CCCC2)cc1.O=C(O)C(F)(F)F | 99 | 30 | 30
42 | COc1ccc(N2C(=O)C3C(C2=O)C2(C)c4ccccc4C3(C)c3ccccc32)c([N+](=O)[O-])c1 (stereo unspecified) | 99 | 54 | 11

Row | SMILES | Inhibition (Plasmodium falciparum [1]) [%] | Inhibition (Plasmodium falciparum [2]) [%] | Inhibition (HepG2) [%]
43 | O=C(Nc1c(F)cccc1F)c1cccc(-c2nn3ccccc3c2-c2ccnc(Nc3cccc(-c4cnco4)c3)n2)c1 | 95 | 94 | 96
44 | Cc1ccccc1CCNC(=O)c1cnc(N2CCN(c3ccncc3)CC2)c(Cl)c1.O=C(O)C(F)(F)F | 100 | 95 | 36
45 | O=C(NCc1ccc(C(=O)NC2CCCCC2)cc1)c1ccc(O)c(-c2ccc(Cl)c(Cl)c2)c1 | 93 | 0 | 5
46 | COc1ccc(Nc2nc(N/N=C/c3ccc(-c4ccc([N+](=O)[O-])cc4)o3)nc(Nc3ccccc3)n2)cc1 | 100 | 17 | 0
47 | O=C(/C=C/c1ccccc1O)NCCCCCN1CCC(c2c[nH]c3ccccc23)CC1 | 95 | 1 | 7
48 | O=C(Nc1ccc(-c2cccc(-c3nc4cc(C(F)(F)F)ccc4[nH]3)c2)cc1)c1cccnc1 | 100 | 24 | 74
49 | Cl.OCCNc1nc(Nc2ccc(F)cc2)nc2ccccc12 | 94 | 73 | 10
50 | O=C(CCc1cccnc1)Nc1cccc(-c2ccc(-c3nc4cc(C(F)(F)F)ccc4[nH]3)s2)c1 | 89 | 13 | 35
51 | COc1ccc2nc3cc(Cl)ccc3c(NCCO)c2c1.Cl | 100 | 93 | 12
52 | COc1ccc(CC2(CO)CCN(Cc3ccc(O)c(Cl)c3)CC2)cc1 | 98 | 14 | 0
53 | Nc1nccc2ccc(-c3cccc4ncccc34)cc12.O=C(O)C(F)(F)F | 98 | 94 | 40
54 | CCCCN1CCN(CCCNc2c3ccccc3nc3ccccc23)CC1.Cl | 100 | 70 | 26
55 | CN1CCN(c2ccc(Nc3c(C(N)=O)cnc4cc(-c5ccoc5)ccc34)cc2)CC1.Cl | 100 | 99 | 14
56 | Cc1cc2c(cc1C(F)(F)F)N(C(=O)Nc1ccc(C(=O)NC3CCN(Cc4ccccc4)C3)cc1)CC2 (stereo unspecified) | 100 | 48 | 19
57 | O=C(Cn1c(=O)oc2ccccc21)N1CCC(n2c(=O)n(CCCN3CCOCC3)c3ccccc32)CC1 | 99 | 100 | 11
58 | COc1ccc2nccc([C@@H](O)CN3CCC(NCc4nc5c(cc4F)SCC(=O)N5)C(F)C3)c2c1.Cl (stereo partly specified) | 95 | 49 | 9
59 | CC(=O)Nc1ncc(C(=O)Nc2ccc(-c3cccc(-c4nc5cc(C(F)(F)F)ccc5[nH]4)c3)cc2)s1 | 100 | 92 | 79
60 | COc1cc(Nc2nccc(N3CCC(NC(=O)c4cc5ccccc5s4)C3)n2)cc(OC)c1OC (stereo unspecified) | 96 | 50 | 2
61 | Cc1[nH]c2ccccc2c(=O)c1Br | 94 | 84 | 2
62 | O=C(Nc1ccc(Cl)cc1)Nc1ccc(-c2cccc(-c3nc4ccccc4[nH]3)c2)cc1 | 100 | 78 | 69
